Experimental data from PubChem BioAssay AID1159580 (chemical genetic matrix, 2015).
Where “and” joins values, the source holds several entries; their conditions need not be identical. Equal values may be shown once. Hit rate of the full screen: of about 5,500 compounds, about 2,000 (36%) were called active. Roughly 18% stayed inconclusive and do not appear here. No stated cut-off is given here; in the data, active means normalized growth mostly below about 0.91 (no sharp cut-off); inconclusive means no clear call, values can overlap the other calls; inactive means mostly above about 0.92. The list shows a part of the results.

Assay: chemical genetic growth profiling, strain panel (AID 1159580);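 further: tested at 20 µM; growth read once vehicle control cultures reached saturation at 30 °C; 1 = growth at the plate median or of vehicle wells; lower values mean less growth of the strain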
Settings: S. cerevisiae deletion strains, growth OD

Measured: normalized growth

Clc1ccc2c(c1)C(N1CCNCC1)=Nc1ccccc1O2
active: locus YAL021C, strain ccr4, hits give low values 0.829 | locus YAL026C, strain drs2, hits give low values 0.466 | locus YDR137W, strain rgp1, hits give low values 1.32 [resistant] | locus YFR010W, strain ubp6, hits give low values 0.88
inactive: locus YAL013W, strain DEP1, hits give low values 0.984 and 1.02 | locus YAL030W, strain snc1, hits give low values 0.978 | locus YAL040C, strain CLN3, hits give low values 1.01 | locus YBL061C, strain skt5, hits give low values 0.991 | locus YBR009C, strain hhf1, hits give low values 0.963 | locus YBR021W, strain FUR4, hits give low values 0.989 | locus YBR023C, strain chs3, hits give low values 0.969 | locus YBR171W, strain sec66, hits give low values 0.991 | locus YBR229C, strain ROT2, hits give low values 0.952 | locus YBR231C, strain swc5, hits give low values 0.994 | locus YBR279W, strain paf1, hits give low values 0.968 | locus YCL011C, strain gbp2, hits give low values 0.988 | locus YCL016C, strain dcc1, hits give low values 0.979 | locus YCL029C, strain bik1, hits give low values 0.986 | locus YCL069W, strain vba3, hits give low values 0.969 | locus YCR088W, strain abp1, hits give low values 0.994 | locus YDL005C, strain med2, hits give low values 0.994 | locus YDL035C, strain GPR1, hits give low values 0.972 | locus YDL040C, strain nat1, hits give low values 1.01 | locus YDL074C, strain BRE1, hits give low values 1.03 | locus YDL101C, strain DUN1, hits give low values 0.991 | locus YDL134C, strain PPH21, hits give low values 0.996 | locus YDL185W, strain tfp1, hits give low values 0.986 | locus YDL192W, strain arf1, hits give low values 0.99 | locus YDR001C, strain nth1, hits give low values 0.992 | locus YDR069C, strain doa4, hits give low values 0.901 | locus YDR101C, strain arx1, hits give low values 0.995 | locus YDR150W, strain NUM1, hits give low values 0.974 | locus YDR159W, strain sac3, hits give low values 0.984 | locus YDR162C, strain NBP2, hits give low values 0.988 | locus YDR195W, strain ref2 1.07 | locus YDR297W, strain sur2, hits give low values 0.992 | locus YDR318W, strain mcm21, hits give low values 0.993 | locus YDR334W, strain swr1, hits give low values 0.957 | locus YDR335W, strain msn5, hits give low values 0.975 | locus YDR388W, hits give low values 0.98 | locus YDR392W, strain spt3, hits give low values 1.06 | locus YDR502C, strain sam2, hits give low values 0.959 | locus YEL003W, strain gim4, hits give low values 0.996 | locus YEL037C, strain rad23, hits give low values 0.968 | locus YEL061C, strain CIN8 (second series), hits give low values 0.992 | locus YEL061C, strain CIN8, hits give low values 0.984 | locus YER002W, strain NOP16, hits give low values 0.998 | locus YER015W, strain faa2, hits give low values 0.983 | locus YER016W, strain bim1, hits give low values 0.993 | locus YER110C, hits give low values 0.978 | locus YER111C, strain swi4, hits give low values 0.984 | locus YER155C, strain BEM2 (second series), hits give low values 0.992 | locus YER155C, strain BEM2, hits give low values 1 | locus YER167W, strain BCK2, hits give low values 0.994 | locus YGL078C, strain dbp3, hits give low values 0.968 | locus YGL086W, strain mad1, hits give low values 0.986 | locus YGL167C, strain pmr1, hits give low values 0.974 | locus YGL173C, strain kem1, hits give low values 0.928 | locus YGL227W, strain vid30, hits give low values 0.985 | locus YGL240W, strain doc1, hits give low values 0.975 | locus YGL248W, strain PDE1, hits give low values 0.987 | locus YGL253W, strain hxk2, hits give low values 0.989 | locus YGR078C, strain PAC10, hits give low values 1 | locus YGR135W, strain pre9, hits give low values 0.98 | locus YGR229C, strain SMI1, hits give low values 0.937 | locus YGR252W, strain gcn5, hits give low values 0.915 | locus YHR013C, strain ard1, hits give low values 0.891 | locus YHR027C, strain rpn1, hits give low values 0.989 | locus YHR030C, strain SLT2, hits give low values 0.994 and 1.02 | locus YHR079C, strain IRE1 (second series), hits give low values 0.986 | locus YHR079C, strain IRE1, hits give low values 1.03 | locus YHR094C, strain hxt1, hits give low values 0.998 | locus YHR129C, strain ARP1, hits give low values 1 | locus YHR142W, strain chs7, hits give low values 0.957 | locus YHR200W, strain rpn10, hits give low values 0.992 | locus YIL066C, strain RNR3, hits give low values 0.978 | locus YIL073C, strain SPO22, hits give low values 1.05 | locus YIL125W, strain kgd1, hits give low values 0.97 | locus YIR030C, strain dcg1, hits give low values 0.986 | locus YJL092W, strain hpr5, hits give low values 0.987 | locus YJL095W, strain BCK1 (second series), hits give low values 0.965 | locus YJL095W, strain BCK1, hits give low values 0.98 and 1.02 | locus YJL115W, strain asf1, hits give low values 0.957 | locus YJL129C, strain trk1, hits give low values 1.06 | locus YJL134W, strain LCB3, hits give low values 0.985 | locus YJL154C, strain vps35, hits give low values 0.97 | locus YJL164C, strain tpk1, hits give low values 0.964 | locus YJL166W, strain qcr8, hits give low values 0.984 | locus YJL168C, strain set2, hits give low values 0.996 | locus YJL187C, strain SWE1 (second series), hits give low values 1 | locus YJR043C, strain POL32, hits give low values 1.02 | locus YJR066W, strain TOR1, hits give low values 0.972 | locus YJR075W, strain HOC1, hits give low values 1 | locus YKL009W, strain mrt4, hits give low values 0.96
